Experimental data reported in PubChem BioAssay AID493005 (National Center for Advancing Translational Sciences (NCATS), 2010).
Screen size: about 340,000 compounds; fewer than 10 were called active. The call rests on the fitted dose curve; in most records, active means well fitted inhibition curve with a large enough effect in the main read-out, with a control signal flat (not every such curve was filed as active); inconclusive means small, poorly fitted or top-dose-only effect, or effect the other way, or a change in a side signal; inactive means no such curve, though single readings can be large or run the other way. Not all results are given here.

Biological target: Tumor susceptibility gene 101 protein (Homo sapiens) (UniProt Q99816)
Sequence (Q99816 whole entry, looked up): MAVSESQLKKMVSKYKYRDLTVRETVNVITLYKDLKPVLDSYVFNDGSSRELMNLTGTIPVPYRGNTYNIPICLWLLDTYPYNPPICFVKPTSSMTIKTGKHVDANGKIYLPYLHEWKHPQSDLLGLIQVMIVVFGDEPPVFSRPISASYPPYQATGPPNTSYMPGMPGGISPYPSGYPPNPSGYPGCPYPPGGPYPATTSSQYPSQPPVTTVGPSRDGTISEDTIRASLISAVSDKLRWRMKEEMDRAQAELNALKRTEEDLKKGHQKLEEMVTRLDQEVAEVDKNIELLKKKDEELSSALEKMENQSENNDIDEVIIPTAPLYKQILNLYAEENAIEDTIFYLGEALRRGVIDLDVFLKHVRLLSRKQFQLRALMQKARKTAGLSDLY
Experiment: qHTS Assay for Iinhibitors of HIV-1 Budding by Blocking the Interaction of PTAP/TSG101; further: % of control where 0% means no effect
Details: Fluorescence polarization, FITC-PTAP peptide / Tsg101 binding; series mostly up to 115 µM; activity change, negative = inhibition: at the top concentration
Excerpt: NIH Molecular Libraries Probe Production Network [MLPCN] NIH Chemical Genomics Center [NCGC] MLPCN Grant: 1 R03 MH087464-01A1 PI Name: Dr. Eric Freed, NCI NCGC Assay Overview: Stages of the HIV-1 replication cycle, specifically virus assembly and release, provide underexploited targets for the development of novel antiviral inhibitors. The late stages of HIV-1 replication are mediated by the Gag precursor protein, Pr55Gag. Expression of Pr55Gag is both necessary and sufficient for the production of virus-like particles from Gag-expressing cells. The Gag protein hijacks key host proteins involved in endocytic machinery of the host cell to promote endosomal processing and viral budding. The budding process requires a direct interaction between a […] (PTAP) motif in the p6 domain of Gag and the cellular endosomal sorting protein known as Tsg101. In this way, the Gag PTAP motif promotes the host cells to recruit viral particles to the plasma membrane where the new viral particles are released, effectively turning the host cells into viral factories. A fluorescence anisotropy assay has been developed to quantitatively measure the PTAP-Tsg101 interaction which can be used to screen for inhibitors of this interaction.
NCGC Assay Protocol Summary: Two uL of the Tsg101 binding domain in buffer (10 mM HEPES pH 7.5; 0.15 M NaCl, 0.01% Tween 20; 3 mM EDTA;0.1 mM TCEP) was dispensed into Greiner black MB 1536-well plates (final concentration 10 uM). Then, 23 nL of compounds or DMSO were delivered to each well using a pin tool. Finally, 2 uL of a FITC-labeled peptide containing the PTAP motif (1) in the same buffer was dispensed (50 nM final concentration) and the binding was allowed to proceed for 20 min. at r.t. Fluorescent polarization was determined using FITC excitation and polarized emission filters on a Perkin Elmer Viewlux. Keywords: Tsg101, PTAP, Gag, HIV, fluorescent polarization, MLSMR, MLPCN, NIH Roadmap, qHTS, NCGC

Activity change, negative = inhibition, inactive:
CCN(CC)S(=O)(=O)c1cccc(NC(=O)c2ccc(S(=O)(=O)N3CCCC3)cc2)c1 -3.29%, CC(NCCO)C(=O)C12CC3CC(CC(C3)C1)C2 (stereo not given) -5.36%, COCCNC(=O)C(OC(=O)c1cccs1)c1ccc(F)cc1 (stereo not given) -1.42%, O=C1NC(Nc2nc3ccccc3s2)(C(F)(F)F)C(=O)N1C1CCCCC1 (stereo not given) -3.48%, COC(=O)c1cc(NC(=O)CC2C(=O)NCCN2C(=O)c2ccc(F)cc2)cc(C(=O)OC)c1 (stereo not given) -6.53%, Cc1occc(=O)c1OCc1c(Cl)cccc1Cl -1.89%, CCCCc1ccc(NS(=O)(=O)c2cccc(C(=O)N3CCCN(C)CC3)c2)cc1 -4.27%, CCC(=O)N1c2ccc(S(=O)(=O)NCc3ccco3)cc2CC1C (stereo not given) -2.03%, Cc1nnc(SCCCCSc2nnc(C)c(=O)[nH]2)[nH]c1=O -1.02%, CCOC(=O)c1cccc(NC(=O)CCc2nnc3ccc(N4CCOCC4)nn23)c1 -10.9%, CCCC[C@H]1COCCS(=O)(=O)N1Cc1cccc(Cl)c1 1.87%, C/C=C/c1ccc(OCC(=O)NNC(=O)CN(C)S(=O)(=O)c2ccc(C)cc2)c(OC)c1 -5.6%, CC(C)(C)c1cc(NC(=O)NN2CCOCC2)nn1-c1c(Cl)cc(Cl)cc1Cl -4.53%, COc1ccc(OC)c(C(O)c2nc3ccccc3n2C)c1 (stereo not given) 0.975%, NC(=O)C1(N2CCCC2)CCN(Cc2ccccc2)CC1 -2.04%, CCOC(=O)C1CN(S(=O)(=O)c2ccc(F)cc2)C1 -0.508%, CC(C)(C)n1cnnc1Sc1ccc([N+](=O)[O-])cn1 -5.76%, O=C(COC(=O)/C=C/c1cccc(Cl)c1)NCc1cccs1 -1.32%, Cc1onc(-c2c(F)cccc2Cl)c1C(=O)Nc1cccc(S(=O)(=O)N2CCCCC2)c1 -3.61%, CSc1sc(C(=O)NC(=O)NCc2cccnc2)c(C)c1-c1ccon1 -1.8%, Cc1nn(-c2ccccc2)c2c1C(c1cccc([N+](=O)[O-])c1)N(c1ccccc1)C(=O)N2 (stereo not given) -1.94%, CC1(C)C2CCC13CS(=O)(=O)NC3C2 (stereo not given) -2.1%, Cc1nc(Nc2ccccc2C)c2cnn(C)c2n1 -1.3%, O=C1N[C@@H](Cc2ccccc2)C(=O)N2[C@@H]3N(S(=O)(=O)c4ccc(F)cc4)c4ccccc4[C@]3(Br)C[C@@H]12 0.056%, CCC1=C(OC(=O)N(CC)CC)N2C(=O)OC(=NCC3CC3)[C@]2(C)[C@H]2C1=CC[C@H]1C(=O)N(CC(=O)OC)C(=O)[C@H]12 -10.6%, CC(C)N1CCc2c(sc(NC(=O)Cc3ccccc3)c2C#N)C1 -2.3%, C#CCCCc1nc2ccccc2c(=O)n1N -1.38%, CCCCN1CC(CO)Oc2cccc(F)c2S1(=O)=O (stereo not given) -5.79%, CCCc1nc(SCC(=O)Nc2ccccc2OC)c2c(=O)n(C)c(=O)n(C)c2n1 0.785%, CC(=O)Nc1cccc(NC(=O)CSc2nccn2Cc2ccc(F)cc2)c1 -2.24%, N#Cc1cccc(OC(=O)c2ccc3c(=O)n4c(nc3c2)CCC4)c1 -3.21%, CSc1ccccc1NC(=O)CN(C)CC(=O)Nc1cccc(Br)c1 0.804%, CN(C)/C(=N\OC(=O)c1ccccc1)c1nonc1N -1.1%, CCOc1ccc(NC(=O)[C@H](C)NC(=O)C2CC(=O)N(c3ccc(OC)cc3)C2)cc1 (stereo not given in full) -2.26%, COc1cc(C2NC(=O)NC(c3ccccc3)=C2C(C)=O)c(Br)cc1OCC(N)=O (stereo not given) 1.51%, Cc1ccc(C(NC(=O)N2CCCC2)C(Cl)(Cl)Cl)cc1F (stereo not given) 0.175%, CCn1c(CC(=O)Nc2ccccc2C)nnc1SCC(=O)NC1=NCCS1 0.499%, Cc1cccc(-n2c(Cc3cc(=O)[nH]c(=O)[nH]3)nnc2SC(C)C)c1 -3.65%, Cc1ccccc1C(=O)N1CCC(C(=O)Nc2ccc(S(=O)(=O)N(C)C(C)C)cc2)CC1 -5.76%, Cc1no[n+]([O-])c1COc1ccccc1/C=C1\NC(=S)NC1=O -1.51%, Cc1coc2cc3oc(=O)c(CCC(=O)O)c(C)c3cc12 -1.58%, CC(C)Cc1nnc(N)s1 0.822%, Cc1ccc2c(c1)N(CC(=O)NCCCN1CCCCC1)C(=O)c1cccnc1O2 -3.98%, CC1CC(C)CN(C(=O)CCNC(=O)Cn2cnc3ccccc3c2=O)C1 (stereo not given) -3.52%, O=C(Cc1ccc(S(=O)(=O)N2CCOCC2)s1)NCCOc1ccccc1F -3.13%, O=C(COc1ccc2c(c1)CCC2)N1CCN(c2ccc(F)cc2)CC1 -4.81%, CN(C)c1ccc(Nc2c3c4c(cccc4n(C)c2=O)C(=O)c2ccccc2-3)cc1 -12.6%, CC(Cc1cccs1)NC(=O)c1cccc(Cl)c1 (stereo not given) -2.64%, O=C(Cc1ccc([N+](=O)[O-])cc1)NCCc1ccc2c(c1)OCO2 0.815%, CCC(CC)C(=O)Nc1c2c(nn1-c1ccc(C)cc1)CS(=O)(=O)C2 -0.386%, CCCC1(C(=O)OCC)NC(c2ccc(N(C)C)cc2)C2C(=O)N(c3ccc4c(c3)OCCO4)C(=O)C21 (stereo not given) -5.54%, COc1cc2c(cc1CNC[C@H]1O[C@@H](n3cnc(C(N)=O)n3)[C@H](O)[C@@H]1O)OCO2 -0.393%, COc1ccc(/C=C/C2=CC(C)(C)NC(=S)N2)c(OC)c1 -5.34%, O=C(NC1CCN(C(=S)Nc2ccc(Cl)cc2)CC1)C1CCCCC1 -2.49%, N#CC1(NC(=O)COC(=O)CSc2ccc(F)cc2)CCCCC1 -0.309%, CC(=O)c1ccc(Cc2ncc(C(F)(F)F)cc2Cl)s1 -2.94%, COc1ccc(-c2cc(C(F)(F)F)n3nc(C(=O)N4CCOCC4)c(Cl)c3n2)cc1 -1.7%, Cc1ccsc1C1C(C#N)=C(N)OC2=C1C(=O)CC(C)C2 (stereo not given) -6.04%, O=[N+]([O-])c1cccc(S(=O)(=O)N2CCCCCC2)c1 -4.08%, CC(C)c1ccc(S(=O)(=O)N2CCC3(CC2)OCCO3)cc1 5%, O=C(CN1C(=O)NC2(CCCC2)C1=O)NCC1CCCO1 (stereo not given) -0.821%, NC(=O)c1ccc(CN2CCC(Cc3ccccc3)CC2)cc1 -4.25%, O=C(N/C(=C\c1ccc(O)cc1)C(=O)N1CCCCC1)c1ccccc1 -4.56%, O=C(O)C1C2C=CC(O2)C1C(=O)NCCc1cccc(Cl)c1 (stereo not given) -2.45%, CC1=C(C(=O)N(C)C)C(c2ccccc2OC(F)F)NC(=O)N1 (stereo not given) -2.19%, Cn1c2ccc(F)cc2c2nnc(NN)nc21 -1.99%, CC(C)Oc1ccc(CCc2n[nH]c(=S)n2Cc2ccccc2)cc1 -8.46%, CCc1nnc(NC(=O)CSc2nc3ccccc3c(=O)n2CCCOC)s1 -4.64%, O=C(Nc1ccc(-n2cccn2)cc1)C1CCN(Cc2ccsc2)CC1 -0.259%, CCOC(=O)C1Nc2ccc(C(F)(F)F)cc2C2C=CCC12 (stereo not given) -7.44%
